Consider 102 compounds from PubChem BioAssay AID488975 (Johns Hopkins Ion Channel Center, 2010).

The campaign covered roughly 310,000 compounds. About 2,600 (0.84%) were called active. This is one part of a sample in which actives are shown more often than they occur.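 How the source made its calls: active means B-score over 3 SD under the library average, and starting fluorescence ratio not unusually high; inactive means the rest.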

The target of this assay is High affinity choline transporter 1 (Homo sapiens) (UniProt Q9GZV3). As to the kind of experiment: inhibits the human high affinity choline transporter (AID 488975).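 On B-score: choline stimulus applied at its EC90 after an EC20 pre-addition; B-score computed on integrated fluorescence ratio after choline addition.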 The conditions noted are these: CHT-expressing cells, membrane potential dye, choline response, at 10 µM; hits give low values.
High affinity choline transporter 1 (Homo sapiens), sequence (Q9GZV3 whole entry, looked up): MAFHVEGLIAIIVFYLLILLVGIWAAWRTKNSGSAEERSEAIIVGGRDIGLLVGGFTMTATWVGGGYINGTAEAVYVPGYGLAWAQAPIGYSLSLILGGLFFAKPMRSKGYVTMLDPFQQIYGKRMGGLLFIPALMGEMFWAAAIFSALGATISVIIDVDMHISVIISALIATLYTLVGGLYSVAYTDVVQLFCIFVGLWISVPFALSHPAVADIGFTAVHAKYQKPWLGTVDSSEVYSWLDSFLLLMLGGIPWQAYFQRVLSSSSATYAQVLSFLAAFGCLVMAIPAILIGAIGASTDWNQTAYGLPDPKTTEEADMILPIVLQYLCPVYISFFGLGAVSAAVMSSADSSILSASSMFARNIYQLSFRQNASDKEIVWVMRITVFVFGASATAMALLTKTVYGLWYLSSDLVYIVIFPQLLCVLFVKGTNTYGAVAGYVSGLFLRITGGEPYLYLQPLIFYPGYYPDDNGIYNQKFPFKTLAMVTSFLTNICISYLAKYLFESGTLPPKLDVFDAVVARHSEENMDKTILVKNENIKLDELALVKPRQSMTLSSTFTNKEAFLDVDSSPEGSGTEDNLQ
In the case of `COc1ccccc1OCCCCCCN1CCN(C)CC1`, the B-score entry is “inactive”.

For `O=C(CCCN1C(=O)CSc2ncccc21)N1CCN(c2cccc(C(F)(F)F)c2)CC1`, the B-score is -9.61 (active).

Regarding `COc1ccc(/C=C2\SC(=S)N(CCC(=O)Nc3ccccn3)C2=O)cc1OC`, the B-score result is “inactive”.

With `Cc1cccc(C)c1-n1c(C)cc(/C=C2\C(=O)NN(c3ccccc3)C2=O)c1C`, the B-score result was “inactive”.

`Cc1n[nH]c(=O)c2c(NC(=O)CSc3ccccc3F)oc(C)c12`: the B-score entry is “inactive”.

As for `CCOc1ccccc1Nc1ccc(C(=O)O)cc1[N+](=O)[O-]`, the B-score result was “inactive”.

With `CCC(=O)Nc1nnc(S(=O)(=O)N(CC(C)C)c2ccccc2)s1`, the B-score was -5.75 (active).

Consider `Cc1c(Cl)cccc1NC(=O)NCc1ccc(C)n1C`, for which the B-score entry is “inactive”.

For the compound `O=C(Nc1ccc(F)c(Cl)c1)C1CCN(S(=O)(=O)c2cccnc2)CC1`, the B-score is -5.54 (active).

As for `CCN(Cc1ccccc1)S(=O)(=O)c1cc(C(=O)O)ccc1OC`, the B-score was -5.82 (active).

For the compound `COc1cccc(CNC(=O)C(=O)NCCC2CCCCN2S(=O)(=O)c2ccc(C)cc2)c1` (configuration not stated), the B-score result is “inactive”.

Turning to `COc1ccc(-c2ccc3nnc(SCC(=O)Nc4ccc(NC(C)=O)cc4)n3n2)cc1`, the B-score result was “inactive”.

For the compound `Cn1nnc(NC(=O)CSc2ncn[nH]2)n1`, the B-score entry was “inactive”.

In the case of `Nc1c(-c2ccccc2)nnn1Cc1ccccc1`, the B-score result was “inactive”.

For the compound `O=C(c1ccc(F)cc1)N1CCC(C(=O)N2CCN(S(=O)(=O)c3ccccc3Br)CC2)CC1`, the B-score result is “inactive”.

As to `CNC(=O)/C(=C\C=C\c1ccccc1)NC(=O)c1ccc([N+](=O)[O-])cc1`, the B-score result was “inactive”.

Regarding `Cc1ccn2c(=O)c(NC(=O)c3cccc4ccccc34)c(C)nc2c1`, the B-score entry was “inactive”.

With `COc1cc(C(=O)N(C)Cc2cccc(OC)c2OC)ccc1OCC(=O)Nc1cccc(C(F)(F)F)c1`, the B-score result was “inactive”.

`Cc1noc(C)c1CSCC(=O)Nc1ccc(Br)cc1Cl`: the B-score result is “inactive”.

For `COc1ccc(C(=O)Nc2ccc(CN3CCOCC3)cc2)cc1`, the B-score entry is “inactive”.

`O=C1c2ccccc2C(=O)c2c1cccc2N1CCN(C/C=C/c2ccccc2)CC1`: the B-score result was “inactive”.

Take `COc1ccc(C(=O)NC2CC2)cc1OC1CCN(Cc2cnn(C)c2)CC1`: the B-score entry was “inactive”.

As to `Cc1c(C(=O)OC(C)C)sc(NC(=O)c2cccnc2)c1C#N`, the B-score was -5.25 (active).

Regarding `Cc1ccc(NC(=O)C2CC(=O)N(c3ccc4c(c3)OCCO4)C2)cc1S(=O)(=O)N1CCCCCC1` (configuration not stated), the B-score entry was “inactive”.

Take `O=C(Nc1nonc1-c1ccc(Cl)cc1)c1ccco1`: the B-score was -5.55 (active).

Take `Cc1ccc2c(C)c(C(=O)N3CCN(c4ccncc4)CC3)oc2c1C`: the B-score entry is “inactive”.

Regarding `Cc1ccc(C(=O)CSc2ccccc2C(=O)O)cc1`, the B-score entry is “inactive”.

Turning to `CCCC[C@@H]1CN=C(N)N1CCc1cccc(F)c1`, the B-score entry was “inactive”.

Take `O=C(c1cccs1)C1C(c2ccc(Br)cc2)NC(=S)NC1(O)C(F)(F)F` (configuration not stated): the B-score is -8.32 (active).

`CCN1CN(Cc2ccccc2)CNC1=S`: the B-score result was “inactive”.

In the case of `CCN1C(=O)[C@H]2[C@@H](c3ccc(-c4ccc(OC)cc4)cc3)N[C@@](Cc3ccccc3)(C(=O)OC)[C@H]2C1=O`, the B-score entry was “inactive”.

As for `Cc1ccc(S(=O)(=O)NC(C)C(=O)NCc2ccc(Cl)cc2)cc1` (configuration not stated), the B-score entry was “inactive”.

In the case of `CC1C(=O)N2CCCc3cc(S(=O)(=O)NCc4ccc(F)cc4)cc1c32` (configuration not stated), the B-score result was “inactive”.

As for `CCOC(=O)c1cc2occc2n1CC(=O)N1CCN(C(=O)c2ccco2)CC1`, the B-score entry is “inactive”.

Take `CC(=N\NC(=O)c1cc(Br)ccc1O)/C(=N/O)C(=O)Nc1ccccc1`: the B-score entry is “inactive”.

Take `CN(C)C1=NC[C@H](Cc2ccccc2)N1CCc1ccc(F)cc1`: the B-score result was “inactive”.

Take `O=C(NCCCn1ccnc1)Nc1ccc(Cl)cc1Cl`: the B-score result is “inactive”.

Regarding `Cc1ccc(S(=O)(=O)N2CCCCC2)cc1C(=O)N(C)CC(=O)Nc1cccc(F)c1`, the B-score result was “inactive”.

Regarding `CCC1CCCCN1CCCNC(=O)C1CCC(Cn2c(=O)[nH]c3ccccc3c2=O)CC1` (configuration not stated), the B-score result was “inactive”.

For `NC(=O)c1ccc(CN2CCC(Cc3ccccc3)CC2)cc1`, the B-score entry was “inactive”.

For the compound `COc1ccc(N2C(=O)C(Cc3ccccc3)NC2=S)cc1` (configuration not stated), the B-score result was “inactive”.

Turning to `COCCNc1nc(N)c([N+](=O)[O-])c(N2CCCCCC2)n1`, the B-score result is “inactive”.

Regarding `CN1CCCN(S(=O)(=O)c2ccc3c(c2)OCCO3)CC1`, the B-score result was “inactive”.

On to `Cn1cccc1/C=C1\SC(=S)N(NC(=O)c2ccc(Cl)cc2)C1=O`, for which the B-score entry was “inactive”.

Regarding `Cc1ccc(CSCC(N)C(=O)O)cc1` (configuration not stated), the B-score entry is “inactive”.

As for `O=S(=O)(c1ccccc1)N1CCC(c2ccccc2)CC1`, the B-score result is “inactive”.

Turning to `CC(C)c1ccc(S(=O)(=O)N2CCN(C(=O)CN3C(=O)NC(C)(c4ccccc4)C3=O)CC2)cc1` (configuration not stated), the B-score result is “inactive”.

Turning to `Cc1cc(C)c(S(=O)(=O)NCC(c2ccc3c(c2)OCO3)N2CCOCC2)c(C)c1` (configuration not stated), the B-score entry is “inactive”.

With `CN(CCC#N)c1ncnc2scc(-c3ccccc3)c12`, the B-score is -6.05 (active).

For `COCCCNC(=O)CN1C(=O)CSc2ccc(S(=O)(=O)N3CCOCC3)cc21`, the B-score entry is “inactive”.

For `COc1nc(OC)nc(N(C)CCO)n1`, the B-score was -12.4 (active).

`O=C(Nc1cccnc1)c1cccc(S(=O)(=O)N2CCCC2)c1`: the B-score result was “inactive”.

For `COCCn1cnc2c1c(=O)n(Cc1ccc(Br)cc1)c(=O)n2Cc1ccccc1`, the B-score result was “inactive”.

Turning to `COc1ccc(NS(=O)(=O)c2ccc(C)c(C(=O)NCC(c3cccs3)N3CCOCC3)c2)cc1` (configuration not stated), the B-score entry is “inactive”.

As to `O=C(CCNC(=O)c1ccc(Br)cc1)Nc1cccc(S(=O)(=O)N2CCCCC2)c1`, the B-score entry is “inactive”.

As to `O=C(c1c(F)cccc1Cl)N1CCN(S(=O)(=O)c2ccc3c(c2)OCCCO3)CC1`, the B-score was -5.01 (active).

For `OC1CN=C2Sc3ccccc3N2C1` (configuration not stated), the B-score is -5.4 (active).

`CCN(CC)c1ccc(/C=N/NC(=O)c2cnccn2)c(O)c1`: the B-score was -5.95 (active).

As for `CCN1CCN(c2ccc(S(=O)(=O)N3CCCCC3)cc2NC(=O)c2cccc(NC(C)=O)c2)CC1`, the B-score result was “inactive”.

`Cc1cc(NS(=O)(=O)c2ccc(NC(=O)c3cccnc3)cc2)nc(C)n1`: the B-score result was “inactive”.

As for `C/C(=N\OCC(=O)O)c1ccc(Cl)cc1`, the B-score result was “inactive”.

On to `CCN(CC(=O)NCc1ccc(Cl)cc1)C(=O)CSc1ccccc1`, for which the B-score was -5.83 (active).

As to `O=C(Nc1ccccc1-c1nc2ccccc2[nH]c1=O)c1cccs1`, the B-score result is “inactive”.

For `S=C(Nc1cccc(Cl)c1)Nc1ccc2c(c1)OCCO2`, the B-score entry was “inactive”.

As to `COc1ccc(S(=O)(=O)N2CCCC2CNC(=O)C(=O)NC2CC2)cc1` (configuration not stated), the B-score result was “inactive”.

For `CC(=O)Nc1ccc(C(=O)Nc2cccc(S(=O)(=O)NC3=NCCC3)c2)cc1`, the B-score entry is “inactive”.

With `COc1ccc(OC)c(NC(=O)c2cccc(S(=O)(=O)N3CCN(C(C)=O)CC3)c2)c1`, the B-score result is “inactive”.

`CN1C(C(=O)NCc2ccco2)CC2Cn3c(nc4ccccc43)C21` (configuration not stated): the B-score entry is “inactive”.

`CCC(CC)C(=O)N1CC(=O)Nc2ccc(Br)cc2C1c1ccccc1` (configuration not stated): the B-score entry is “inactive”.

In the case of `CN(Cc1ccccc1F)C(=O)C(Cc1ccccc1)NC(=O)c1ccccc1` (configuration not stated), the B-score entry was “inactive”.

Take `CCS(=O)(=O)C1=NSC2=NC(=O)/C(=C\c3ccc(OS(=O)(=O)c4ccccc4)cc3)C(=N)N21`: the B-score was -7.46 (active).

Take `COC(=O)c1ccccc1NC(=O)CSc1nc2c(c(=O)[nH]1)CCC2`: the B-score entry was “inactive”.

For the compound `CCN(CC)c1ccc(NC(=O)c2ccc(=O)[nH]c2)cc1S(=O)(=O)Nc1ccc(OC)cc1`, the B-score entry is “inactive”.

As for `COc1ccccc1C(=O)NNC(=O)CCN1C(=O)/C(=C\c2ccccc2)SC1=S`, the B-score result is “inactive”.

For `CC1CCC(CN2CCN=C2N(C)C)CC1` (configuration not stated), the B-score entry is “inactive”.

Turning to `O=C(Cc1ccc(S(=O)(=O)N2CCOCC2)s1)N1CCN(c2ccc(C(F)(F)F)cc2[N+](=O)[O-])CC1`, the B-score entry was “inactive”.

On to `COc1ccc(Cc2nnc(SCC(=O)N(c3ccccc3)C(C)C)n(N)c2=O)cc1`, for which the B-score result is “inactive”.

With `COc1ccc(N2CC(NS(=O)(=O)c3ccc4ccccc4c3)CC2=O)cc1` (configuration not stated), the B-score result was “inactive”.

For the compound `COc1ccc(Cn2c(=O)sc3ccccc32)cc1OC`, the B-score is -5.56 (active).

For the compound `O=c1c2ccccc2nnn1CSc1nc2sc3c(c2c(=O)n1CC1CCCO1)CCC3` (configuration not stated), the B-score was -11.3 (active).

For `O=C1Nc2ccccc2C12Nc1ccccc1S2` (configuration not stated), the B-score entry was “inactive”.

In the case of `Cc1ccc(C(=O)C(C)OC(=O)Cc2n[nH]c(=O)c3ccccc23)cc1C` (configuration not stated), the B-score entry was “inactive”.

For `CN(C)CCn1c2c(c(SCC(=O)NCc3ccccc3)nc1=O)CCC2`, the B-score entry was “inactive”.

In the case of `COCC(=O)Nc1c(C(=O)N2CCCC2)oc2ccccc12`, the B-score entry is “inactive”.

On to `Cn1cccc1C(=O)NNC(=O)COc1ccc(Br)cc1`, for which the B-score result is “inactive”.

For the compound `Cn1c2ccccc2c(=O)c2c(O)cccc21`, the B-score was -5.96 (active).

`Cc1cc(NS(=O)(=O)c2ccc(NC(=O)c3cccc(OC(F)F)c3)cc2)nc(C)n1`: the B-score result was “inactive”.

On to `COc1ccc(C(=O)NC(C)c2nccs2)cc1OC1CCN(C(C)C)CC1` (configuration not stated), for which the B-score was -5.22 (active).

Turning to `COc1ccc(C(=O)NNC(=S)NC(=O)c2ccccc2[N+](=O)[O-])cc1`, the B-score entry is “inactive”.

In the case of `COCc1c(C(=O)N/N=C\c2cccnc2)nnn1-c1nonc1N`, the B-score result was “inactive”.

On to `COc1ccc(CCNC(=O)C(=O)NCC2OCCN2S(=O)(=O)c2cccs2)cc1OC` (configuration not stated), for which the B-score result is “inactive”.

Turning to `CCN(CC(=O)Nc1c(F)cccc1F)C(=O)c1ccc(-c2ccccc2)cc1`, the B-score entry is “inactive”.

Consider `O=C(c1ccncc1)N1CCN(S(=O)(=O)c2cc(C(F)(F)F)cc(C(F)(F)F)c2)CC1`, for which the B-score entry is “inactive”.

For `COc1ccc(S(=O)(=O)N2CCOC2CNC(=O)C(=O)NCc2ccncc2)cc1C` (configuration not stated), the B-score result is “inactive”.

For `CCC(C)c1ccc(NC(=S)NCc2ccccn2)cc1` (configuration not stated), the B-score was -9.17 (active).

Turning to `CCOc1cc(N2CCOCC2)c(OCC)cc1NC(=O)COc1cccc(Cl)c1`, the B-score entry is “inactive”.

Turning to `O=C(NCc1ccco1)C(=O)c1cn(CC(=O)N2CCCCCC2)c2ccccc12`, the B-score result was “inactive”.

On to `O=C(Nc1ccc2nc3n(c(=O)c2c1)CCCC3)c1ccc(Cl)nc1`, for which the B-score result is “inactive”.

For `COc1ccc(/C=N/NC(=O)c2cc(-c3cccc(C)c3)nc3ccccc23)cc1O`, the B-score result was “inactive”.

For the compound `COc1ccc(S(=O)(=O)N(CC(=O)N/N=C/c2ccc(C(=O)O)cc2)Cc2ccccc2)cc1OC`, the B-score entry was “inactive”.

For `O=C(C1CCN(S(=O)(=O)c2ccc(Br)s2)CC1)N1CCN(c2ccccc2)CC1`, the B-score was -8.2 (active).

Regarding `Cc1nc2sc3c(c2c(=O)n1NC(=O)CCl)CCCC3`, the B-score entry was “inactive”.
